Test results reported in article PMC5540273 (PLoS ONE, 2017).
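Note: kd values determined as follow-up on hits from a single-replicate KINOMEscan panel screen.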

Each compound was assayed on DAPK1.
`COc1ccc(-c2nc3n(c2-c2ccncc2)CCC3)cc1` [SKF-104493] gave a Kd greater than 10 µM. Work on `CC(=O)Nc1n[nH]c2ncc(-c3ccccc3)cc12` [SB-548492] yielded a Kd greater than 10 µM. `Cl.Cl.c1ccc(-c2cc3ccncc3cc2OC2CCNCC2)cc1` [GSK1122999] was tested, and the Kd was 0.3 µM.

Each compound was assayed on DAPK3.
`O=C(c1ccc(-c2cc(-c3c[nH]nc3-c3ccccn3)ccn2)cc1)N1CCCC1` [GW792479] showed a Kd greater than 10 µM. Compound `FC(F)(F)c1ccc(-c2cc(-c3c[nH]nc3-c3ccccn3)ccn2)cc1` [GW599550] has a Kd greater than 10 µM. With `Cn1cc(-c2ccc3c(c2)CCN3C(=O)Cc2cccc(C(F)(F)F)c2)c2c(N)ncnc21` [GSK2606414] the Kd was greater than 10 µM. `Cl.Cl.c1ccc(-c2cc3ccncc3cc2OC2CCNCC2)cc1` [GSK1122999] gave a Kd of 0.17 µM.
